The source of these data is PubChem BioAssay AID1159580 (chemical genetic matrix, 2015).

About 2,000 (36%) of roughly 5,500 compounds were called active. Roughly 18% stayed inconclusive and do not appear here. Some of the results follow. Unmarked numbers belong to inactive results. Cut-off read from the data, not from the text of the source: active = normalized growth mostly below about 0.91 (no sharp cut-off); inconclusive = no clear call, values can overlap the other calls; inactive = mostly above about 0.92.

This experiment is described as follows: chemical genetic growth profiling, strain panel (AID 1159580).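 Note: tested at 20 µM; growth read once vehicle control cultures reached saturation at 30 °C; 1 = growth at the plate median or of vehicle wells; lower values mean less growth of the strain.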 The conditions noted are these: S. cerevisiae deletion strains, growth OD.
The mark [1] stands for this setting: locus YJR075W, strain HOC1, hits give low values.
The mark [2] stands for this setting: locus YNL128W, strain TEP1, hits give low values.
The mark [3] stands for this setting: locus YNL322C, strain KRE1, hits give low values.
The mark [4] stands for this setting: locus YPL055C, strain LGE1, hits give low values.

On to `CSc1c(-c2ccccc2)c(N)nn1S(=O)(=O)c1ccccc1`, for which the normalized growth (locus YAL013W, strain DEP1, hits give low values) was 0.99; the normalized growth (locus YBR229C, strain ROT2, hits give low values) is 0.982; the normalized growth (locus YCL061C, strain MRC1, hits give low values) is 0.993; the normalized growth (locus YDL101C, strain DUN1, hits give low values) is 0.978; the normalized growth (locus YDL134C, strain PPH21, hits give low values) is 0.998; the normalized growth (locus YDR150W, strain NUM1, hits give low values) is 0.979. Moreover, the normalized growth reads like this: (locus YEL061C, strain CIN8, hits give low values) 0.967; (locus YGR078C, strain PAC10, hits give low values) 0.98; (locus YHR030C, strain SLT2, hits give low values) 0.913; (locus YHR087W, strain rtc3, hits give low values) 0.973; (locus YJL187C, strain SWE1, hits give low values) 0.0597 (active); (locus YJR043C, strain POL32, hits give low values) 1.01. Moreover, the normalized growth by setting is: under setting [1], 0.971; (locus YLR039C, strain RIC1, hits give low values) 0.836; (locus YLR058C, strain SHM2 (second series), hits give low values) 0.996; (locus YLR085C, strain ARP6, hits give low values) 0.849; (locus YLR262C, strain YPT6, hits give low values) 0.901; (locus YML094W, strain GIM5, hits give low values) 0.944. The normalized growth was 1 (locus YMR219W, strain ESC1, hits give low values); 0.983 (locus YMR263W, strain SAP30, hits give low values); 0.815 (locus YMR307W, strain GAS1, hits give low values); 0.97 under setting [2]; 1 (locus YNL153C, strain GIM3, hits give low values); 0.907 (locus YNL298W, strain CLA4 (second series), hits give low values). In addition, the normalized growth runs as follows: under setting [3], 0.987; (locus YNR030W, strain Alg12, hits give low values) 0.951; under setting [4], 0.994; (locus YPL241C, strain CIN2, hits give low values) 0.943; (locus YPR135W, strain CTF4, hits give low values) 0.945.

Regarding `O=C(O)/C=C/C(=O)O`, the normalized growth (locus YAL040C, strain CLN3, hits give low values) was 1.02; the normalized growth (locus YCL061C, strain MRC1 (second series), hits give low values) was 1.01; the normalized growth (locus YDR363W, strain ESC2, hits give low values) is 1.01; the normalized growth (locus YER002W, strain NOP16, hits give low values) is 1.04; the normalized growth under setting [1] is 1.01; the normalized growth under setting [2] was 1.01. In addition, the normalized growth was 1.01 (locus YNL175C, strain NOP13, hits give low values); 1 (locus YNL197C, strain WHI3, hits give low values); 1 (locus YNL224C, strain SQS1, hits give low values); 1.02 under setting [3]; 1 (locus YOR083W, strain WHI5 (second series), hits give low values); 1.02 under setting [4].
